ELG1 repair inh: blocks ELG1-dependent DNA repair in HEK293T cells | 2.3% of 330,000 active | Potency, µM (doses to about 46.1 µM), usual class: inhibitors | HEK293T ELG1-luciferase reporter, luminescence, 16 h; DNA damage induced by 5-fluorouridine; also: nearly all actives have a fitted effect of over 55% in size
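Overnight (16 hr) co-exposure of 2,000 cells/well to 5-fluorouridine and compound at 37 °C preceded detection. Luciferase was quantified via ONE-Glo luminescence; loss of signal denotes inhibition.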
IL-1B inflam inh: blocks inflammasome-driven IL-1 beta release; AID 743279; THP-1 LPS/ATP IL-1B secretion, AlphaLISA, 16 h; active compounds read low; activity change, % at 57.5 µM; 4.7% of 360,000 active; in the data active = activity change below about -50%; inconclusive = mostly about -30% to -49%
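THP-1 cells pretreated 1 hr with compounds (up to 57.5 uM final), then stimulated with LPS (250 ng/mL final) plus ATP (1.25 mM final); secreted IL-1B measured by AlphaLISA after 16 hr, decreased signal indicating inhibition.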
VP16 counter: counter-screen for ROR gamma inhibitors: Gal4-VP16 reporter; Drosophila S2 Gal4-VP16 UAS-luciferase, luminescence, 20 h; Potency, µM (series often up to 53.6 µM), usual class: inhibitors; 3.5% of 310,000 active;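 also: Gal4-VP16 expression switched on by copper sulfate through the metallothionein promoter; nearly all actives have a fitted effect of over 50% in size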
DT40 TDP1 no CPT: qHTS for Inhibitors of human tyrosyl-DNA phosphodiesterase 1 (TDP1): qHTS in cells in absence of CPT; DT40 Tdp1-/- hTDP1 cells, no CPT, ATP luminescence, 48 h; Potency, µM (highest dose often 46.2 µM), hits mostly inhibitors; 15% of 420,000 active; also: nearly all actives have a fitted effect of over 55% in size
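Seeded 400 DT40-hTDP1 cells/well (vehicle DMSO, no 20 nM CPT); pinned compounds; ≥48 hr at 37 °C; CellTiter-Glo luminescence as viability measure.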
RORgamma inh: ROR gamma (mouse) transcription inhibition; Drosophila S2 Gal4-RORgamma UAS-luciferase reporter, 20 h; AID 2551; Potency, µM (series often up to 53.6 µM), actives largely listed as inhibitors; 5.4% of 310,000 active; P51450; also: nearly all actives have a fitted effect of over 60% in size
Target sequence (P51450 whole entry, looked up, the tested form may be a part): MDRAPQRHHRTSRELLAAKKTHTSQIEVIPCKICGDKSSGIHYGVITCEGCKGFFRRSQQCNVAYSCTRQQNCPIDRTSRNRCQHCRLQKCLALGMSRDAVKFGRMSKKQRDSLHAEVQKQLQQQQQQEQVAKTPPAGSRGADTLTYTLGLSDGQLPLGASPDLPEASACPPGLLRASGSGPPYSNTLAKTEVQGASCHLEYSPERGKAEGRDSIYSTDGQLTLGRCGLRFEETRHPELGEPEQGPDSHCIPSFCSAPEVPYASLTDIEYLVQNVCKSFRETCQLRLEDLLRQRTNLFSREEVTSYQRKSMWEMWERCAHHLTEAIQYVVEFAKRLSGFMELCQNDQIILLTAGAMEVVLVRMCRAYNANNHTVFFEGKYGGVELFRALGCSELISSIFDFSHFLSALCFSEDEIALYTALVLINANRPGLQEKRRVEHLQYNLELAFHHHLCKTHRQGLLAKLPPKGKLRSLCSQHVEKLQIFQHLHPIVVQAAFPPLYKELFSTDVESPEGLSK
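Stably transfected Drosophila Schneider cells are the test system, with ROR gamma fused to Gal4 and luciferase under UAS control; luminescence is read after 20 hr of 700 uM copper sulfate induction at ambient temperature.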
DT40 TDP1 CPT: DT40-hTDP1 cell growth loss with CPT | chicken DT40 Tdp1-/-;hTDP1 cells + 20 nM CPT, ATP luminescence, 48 h | Potency, µM (doses to about 46.2 µM), usual class: inhibitors | 12% of 420,000 active; also: nearly all actives have a fitted effect of over 55% in size
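Chicken DT40 Tdp1-/- cells stably complemented with human TDP1 were seeded at 400 cells/well in medium containing 20 nM camptothecin, exposed to pin-transferred compounds, and grown at 37 °C for at least 48 hr. Viability was read as ATP luminescence.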
A number is an active result; n = inactive; u = inconclusive; x = no result given; [ ] = dose if it differs, or a comment. Shown are actives, neighbours in structure and some others; about 21% of the full set was active somewhere. Unless noted, calls follow the shape of the dose curve; as a rule, active = well fitted curve in the direction sought with a large enough effect; inconclusive = small, poorly fitted or top-dose-only effect, or another doubt; inactive = no such curve, though single readings can be large; an effect the other way counts as inactive or inconclusive.

SMILES	ELG1 repair inh	IL-1B inflam inh	VP16 counter	DT40 TDP1 no CPT	RORgamma inh	DT40 TDP1 CPT
CC(C)(C)c1ccc(S(=O)(=O)NCc2ccccn2)cc1	n	n	u	u	n	n
CCOc1ccccc1C1CC(=O)Nc2cc3c(cc21)OCO3 (stereo unspecified)	u	n	u	n	n	n
C/C=C/Cn1c(SCc2ccc(Cl)cc2)nc2c1c(=O)[nH]c(=O)n2C	n	n	n	23µM	n	18µM
COc1ccc(C2NC(=O)NC(C)=C2C(=O)OC2CCC(C)CC2)cc1 (stereo unspecified)	u	-65	n	18µM	u	u
CCCCCCCCCCCCCC/C(C(=O)O)=C(\C)C(=O)O	x	x	n	x	n	x
COc1ccc(CNS(=O)(=O)c2cc(-c3cc(C)no3)ccc2OC)cc1OC	n	n	n	n	n	n
COC(=O)CSc1ccc(C#N)c(SCC(=O)OC)c1	n	-105	n	n	n	n
Cc1ccsc1C(=O)N1CCC1(C)C(=O)NS(=O)(=O)c1cccc(F)c1 (stereo unspecified)	x	n	x	n	x	n
CC(=O)NC(c1ccc(F)c(F)c1)c1nc(-c2cccc(F)c2)cs1 (stereo unspecified)	x	n	x	n	x	20.6µM
Cc1nc(CN(C)C(=O)CC2C(=O)NCCN2Cc2ccc(-c3ccccc3)cc2)cs1 (stereo unspecified)	n	n	n	u	n	u
COc1ccc(N2CCN(c3ncnc4c3cnn4-c3ccc(C)cc3C)CC2)cc1	u	n	n	12µM	n	u
CC1(C(=O)Nc2cccc(C#N)c2)CCN1C(=O)Cc1ccc(-c2ccccc2)cc1 (stereo unspecified)	x	n	x	2.6µM	x	4.1µM
CO/N=C\C(=N\Nc1ccc(OC)cc1)C(=O)c1ccccc1	u	n	n	u	n	u
c1cc(-c2cc3nc(NCC4CC4)ccn3n2)ccc1OCCN1CCOCC1	x	n	x	23µM	x	23µM
Cc1csc2nc(O)c(C(=O)NCc3ccc4c(c3)OCO4)c(=O)n12	n	n	x	23µM	x	u
O=C1C2C3C=CC(O3)C2C(=O)N1N=Cc1ccc2c(c1)OCO2 (stereo unspecified)	x	n	x	n	x	n
CCOc1nc(-c2ccccc2)ccc1-c1noc(-c2cccnc2)n1	x	n	x	3.7µM	x	n
O=C(N/N=C/c1c[nH]c2ccccc12)c1cc(-c2ccccc2)n[nH]1	u	-66.0	n	n	n	n
COc1ccc(Cn2ccc3nc(C)c(C(=O)N4CCN(c5ccc(OC)cc5)CC4)cc3c2=O)cc1	x	x	x	23µM	x	23µM
COc1ccc(-c2cn3c(n2)sc2cc(C(=O)NC4CCCc5ccccc54)ccc23)cc1 (stereo unspecified)	x	x	x	5.8µM	x	8.2µM
CC(C)C(=O)N1CCN(c2ccc(NC(=O)c3ccc(Br)o3)cc2)CC1	n	n	n	n	n	u
COc1cc2c(cc1OC)C(c1ccc(OC)c(OC)c1OC)CC(=O)N2 (stereo unspecified)	n	n	n	n	n	n
Cn1c(SCC(=O)NC2CCCCC2)nnc1-c1ccccc1O	n	n	n	n	n	n
CCCCc1ccc(S(=O)(=O)NCCc2ccncc2)cc1	n	n	u	12µM	u	23µM
COc1ccc([C@]23Cc4cc(C#N)ccc4C(O2)c2c(cc(C)n(-c4ccccc4)c2=O)O3)cc1	x	x	n[10 µM]	x	n[10 µM]	x
SMILES	ELG1 repair inh	IL-1B inflam inh	VP16 counter	DT40 TDP1 no CPT	RORgamma inh	DT40 TDP1 CPT
CCN(CC1COc2ccccc2O1)C(=O)CN1C(=O)NC(C)(c2ccc(C)cc2)C1=O (stereo unspecified)	u	n	x	23µM	x	u
O=C(CSc1nnc(-c2cc3ccccc3cc2O)n1Cc1ccco1)N1CCc2ccccc2C1	u	-71	n	u	n	u
COc1ccc(/C=C2/C(=O)ON=C2c2ccccc2)cc1OC	u	-101.7	u	14.6µM	n	u
COC(=O)[C@]12CCCCC=C1N(Cc1cccc3ccccc13)C(=O)[C@H](CC(=O)NCc1cccc(C(F)(F)F)c1)C2	x	-73	x	u	x	u
CNS(=O)(=O)c1ccc2c(c1)C(=O)c1cc(S(=O)(=O)NC)ccc1CC2	n	x	x	x	x	x
S=C(c1ccc(N2CCCC2)c(Br)c1)N1CCCCC1	u	n	n	23µM	20µM	21µM
CCOC(=O)c1c(C)[nH]c(C(=O)CSc2nc(C)cc(C)n2)c1C	n	n	n	21µM	n	15µM
COc1ccc(S(=O)(=O)N2CCC(c3nnc(-c4ccccc4C)o3)CC2)c(OC)c1	x	x	x	6.5µM	x	8.2µM
CN(C)C1=NC[C@H](Cc2ccccc2)N1CC1CCCCC1	n	n	x	12µM	x	13µM
O=C(Cn1c(=O)oc2cccnc21)Nc1ccccc1Oc1ccc(Cl)cc1Cl	n	-71.2	n	n	n	n
O=C(c1ccco1)N1CCN(C(=O)c2ccc(COc3ccc4c(c3)CCC4)o2)CC1	u	n	n	u	u	u
COc1ccc(OC)c(CNc2ncc(-c3cccc([N+](=O)[O-])c3)n2C)c1	n	u	n	u	n	16µM
CCNC(=O)c1cc2c(c(-c3cccc(-c4ccccc4F)c3)n1)[C@H](CCO)N(C(=O)CC)C2	x	n	x	5.8µM	x	7.31µM
Cc1ccccc1C[n+]1cccc2ccccc21	n	n	x	15µM	x	u
CC(C)(C)C(=O)Nc1cccc(C(=O)c2cccc(NC(=O)C(C)(C)C)c2)c1	u	n	n	8.2µM	n	u
CCOC(=O)COn1c(=O)c(-c2ccc(OC)cc2)[n+]([O-])c2ccccc21	u	n	n	n	n	u
CCC(=O)c1ccc(OCC(=O)OCC(=O)N2CCc3ccccc32)cc1	n	n	x	n	x	n
O=c1c(-c2ccc(Cl)cc2)[n+]([O-])c2ccccc2n1OCc1ccccn1	n	n	n	n	n	n
COCCn1c(=O)c(C)nc2cnc(N3CCNCC3)nc21	x	x	n	n	n	n
COc1ccc(CNC(=O)C(=O)Nc2ccccc2OC)cc1	x	x	x	n	x	n
CC1=NN(Cc2ccccc2)C(=O)/C1=C\c1ccc(N(C)C)cc1	n	n	u	u	u	13µM
CCOC(=O)N1CCc2c(sc(NC(C)=O)c2C(N)=O)C1	x	n	x	n	x	n
CCn1cc(C(=O)OCC(=O)Nc2cccc(Cl)c2C)c(=O)c2ccc(C)nc21	x	x	x	n	x	n
O=C1/C(=C/c2cccnc2)Oc2cc(OS(=O)(=O)c3ccc(Cl)cc3)ccc21	15µM	n	n	u	n	u
COc1ccc(-c2cnc(C)o2)cc1S(=O)(=O)Nc1ccc(C)c(N(C)C)c1	x	x	x	n	x	n

Source: PubChem
